Bioassay records from PubChem.
Pf growth 96h = P. falciparum growth inhibition at 96 hour, primary screen for plastid delayed-death inhibitors. P. falciparum luciferase reporter growth, 96 h. Potency, µM (highest dose often 28.7 µM), for the others: at the highest dose activity change, negative = inhibition, usual class: inhibitors. hit rate 6.9% among 320,000. AID 504834
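P. falciparum expressing integrated firefly luciferase grown in erythrocytes (2% hematocrit, 0.05% parasitemia final) with compounds for 96 hours at 37 C, 5% CO2. Growth inhibition read as loss of luminescence after adding luciferase detection reagent.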
AMA1-RON2 inh = AMA1-RON2 (P. falciparum) interaction inhibition; AlphaScreen AMA1-biotinylated RON2 peptide binding; hit rate 0.2% among 360,000; Potency, µM (top dose mostly 58.2 µM), for inactives: at the highest dose activity change, negative = inhibition, usual class: inhibitors;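 note: 0% = vehicle wells and -100% = peptide control; nearly all actives have a fitted effect of over 45% in size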
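AMA1 (3D7) with his tag at 25 nM final met compounds first, then biotinylated RON2 peptide at 25 nM; detection used donor plus acceptor beads, 10 µg/mL apiece, read by AlphaScreen after 30 min at room temperature.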
VACV Venus inh = vaccinia inhibition (Venus reporter); Vaccinia virus Venus reporter expression, fluorescence; Potency, µM (top dose mostly 36.5 µM), for the others: top-dose activity change, negative = inhibition, hits mostly inhibitors; hit rate 0.46% among 330,000; AID 720580; calls by dose curve; tested in A549 cells; note: nearly all actives have a fitted effect of over 30% in size
Pf growth 48h = P. falciparum growth inhibition at 48 hours (one generation); Potency, µM (series often up to 28.7 µM), inactives show top-dose activity change, negative = inhibition, usual class: inhibitors; hit rate 5.9% among 310,000; AID 504832; P. falciparum luciferase growth in erythrocytes, 48 h
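Firefly luciferase activity from engineered P. falciparum reports growth; inhibitors lower the luminescent signal. Cultures contained 2% hematocrit erythrocytes at 0.1% final parasitemia.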
VACV mCherry inh = inhibitors of vaccinia virus infection (mCherry reporter signal); Vaccinia virus mCherry reporter infection, fluorescence; Potency, µM (titrated, usually from 36.5 µM), inactives show top-dose activity change, negative = inhibition, usual class: inhibitors; hit rate 0.63% among 310,000; calls by dose curve; tested in A549 cells; note: nearly all actives have a fitted effect of over 35% in size
* = called active by the depositor; i = inactive; ? = inconclusive; / = no result shown; ! = a repeat was not active; [ ] = dose if it differs, or a comment. Most compounds without a hit are left out; they make up all but 8.7% or so of the library. Unless noted, calls come from the whole dose curve; as a rule, active = well fitted curve in the direction sought with a large enough effect; inconclusive = small, poorly fitted or top-dose-only effect, or another doubt; inactive = no such curve, though single readings can be large; an effect the other way counts as inactive or inconclusive. Unless noted, % is set by controls: 0 for no effect and ±100 for the full control effect; potency is the fitted concentration of half-maximal effect.

SMILES	Pf growth 96h	AMA1-RON2 inh	VACV Venus inh	Pf growth 48h	VACV mCherry inh
COc1ccc2nc(NC(=O)C3CCN(S(=O)(=O)c4cccc5nsnc45)CC3)sc2c1	10µM*	-1%	?	?	?
CCCc1cc(NCCN(C)C)n2c(nc3ccccc32)c1C#N	-24%	-1%	/	0%	/
Cc1cc(C)cc(-n2ccnc(NCc3ccc(F)cc3)c2=O)c1	/	/	-8%	/	i
O=S(=O)(Nc1ccc(F)cc1F)c1ccc(Br)s1	/	/	-9%	/	1%
COc1ccc2nc(S(=O)Cc3ncc(C)c(OC)c3C)[nH]c2c1 (stereo not given)	3.3µM*	39%	-17%	12µM*	-1%
CNCCC=C1c2ccccc2CCc2ccccc21	9.5µM*	-2%	?	11µM*	-6%
Cn1c(CNC(=O)Nc2ccccc2)nnc1SCc1ccccc1	/	-14%	-10%	19%	i
Cc1noc(C)c1COc1ccc(C(=O)Nc2cccnc2)cc1	?	-14%	6%	0%	1%
Cc1ccccc1NC(=O)N(C(C)C)C(C)C	9.3µM*	2%	-9%	/	/
Cn1c(CNC(=O)Nc2cccc(Cl)c2)nnc1SCc1ccccc1	13µM*	12%	-19%	?	-12%
CCOc1ccc(NC(=O)c2ccc(CC)s2)c([N+](=O)[O-])c1	?	-13%	0%	42%	-12%
O=C(CCn1c(=O)c2cccn2c2cccnc21)N1CCN(c2cccc(Cl)c2)CC1	?	0%	-13%	9.3µM*	-25%
CC1(C)N=C(N)N=C(N)N1c1ccccc1	0.74µM*	0%	?	/	/
COc1ccc(-n2nc(C(=O)N3CCN(c4cccc(C)c4C)CC3)c3c4ccccc4n(C)c3c2=O)cc1Cl	/	/	-14%	/	-4%
COc1ccc(N2CCN(C(=O)C3CCCN(c4ncnc5c4nc4n5CCCCC4)C3)CC2)cc1 (stereo not given)	4%	-7%	-25%	12µM*	-29%
O=C(CSc1nc(=O)n(Cc2ccncc2)c2c1CCC2)Nc1ccccc1	/	/	-21%	/	i
CCOC(=O)c1c(C)[nH]c(C)c1S(=O)(=O)N(C)CC(=O)Nc1ccc(CC)cc1	/	/	-9%	/	-20%
COc1ccccc1-c1nc(SCC(=O)NCc2ccccc2)c2c(=O)n(C)c(=O)n(C)c2n1	/	/	-6%	/	-3%
COc1ccc(-c2cnc(C)o2)cc1S(=O)(=O)Nc1c(C)cc(C)cc1C	/	/	-16%	/	-19%
Cc1ccc(C)c(N2CCN(CC(=O)Nc3ccc([N+](=O)[O-])cc3C(=O)Nc3ccccc3F)CC2)c1	2.3µM*	-2%	/	?	/
O=S(=O)(c1ccccc1)c1cnn2c(C(F)(F)F)cc(-c3ccc(F)cc3)nc12	?	-1%	/	6%	/
CC(O)CNc1nc2sc3c(c2c(=O)n1CCc1ccccc1)CCCCC3 (stereo not given)	0%	-12%	-14%	12µM*	i
COc1ccc(O)c(CN2CCC3(CCC(CNC(=O)C4CCCO4)O3)CC2)c1 (stereo not given)	/	/	14%	/	-3%
CN1C[C@@H]2C(c3ccccc3)C3(c4ccc(C#N)cc4)CC2(C3)[C@H]1c1ccccc1 (stereo not given in full)	10µM*	-7%	-7%	10µM*	?
COc1ccccc1NS(=O)(=O)c1cccc(NC(=O)Nc2ccc(Cl)cc2)c1	10µM*	-8%	?	?	i
SMILES	Pf growth 96h	AMA1-RON2 inh	VACV Venus inh	Pf growth 48h	VACV mCherry inh
O=C(Nc1cccc(-n2cccn2)c1)C1CCCN(Cc2ccc(C#CCCO)cc2)C1 (stereo not given)	36%	-17%	-10%	10µM*	-18%
Cc1ccc2oc(=O)cc(CN3CCC(C)CC3)c2c1	5.9µM*	-2%	/	?	/
C=CCn1cnc2c(c1=O)c1nc3ccccc3nc1n2/N=C/c1ccccn1	1.9µM*	-3%	-7%	-4%	-1%
O=C(Nc1cc(-c2ccccc2)cs1)c1ccco1	2.3µM*	-17%	-9%	?	?
Cn1nnnc1SCCCNCc1cccc(OCc2ccc(F)cc2)c1	/	/	-12%	/	-9%
CCN(CC)CCC(c1ccc(OC)cc1)c1c(O)cc(OC)cc1OC (stereo not given)	1.3µM*	-2%	-14%	1.3µM*	-8%
CCOC(=O)C1Nc2ccc(C)cc2C2C=CCC12 (stereo not given)	/	-2%	-21%	/	i
Cc1ccc2c(c1)nnn2C1CCN(S(=O)(=O)c2ccc3ccccc3c2)CC1	-19%	-16%	-26%	10µM*	?
CCOCCCn1c(=S)[nH]c2cc(C(=O)N3CCN(c4ccccc4)CC3)ccc2c1=O	15µM*	56%	-5%	19%	i
COC(=O)c1c(C)[nH]c(C(=O)COC(=O)c2c(C)noc2C)c1C	14%	-4%	/	11%	/
CC(C)(C)c1ccc(Cn2c(=N)n(CC(O)c3ccco3)c3ccccc32)cc1 (stereo not given)	12µM*	-11%	?	2.3µM*	?
O=S(=O)(NCCc1ccccn1)c1ccc(F)c(F)c1	5.2µM*	14%	16%	13%	-2%
COC(=O)[C@@]1(Cc2ccc(F)cc2)[C@H]2c3cc(C(=O)N(C)C)n(Cc4ccc(OC)c(OC)c4)c3C[C@H]2CN1C(=O)c1ccccc1	5.2µM*	-19%	-29%	?	-11%
COc1ccc2cc(C(=O)NCc3ccccc3)c(=Nc3ccc(C(=O)O)cc3)oc2c1	0.41µM*	5%	/	?	/
CCCCc1nnc(SCc2cc(=O)c3cc(C(=O)OCC)ccc3[nH]2)n1C	/	/	-5%	/	-4%
Cc1ccc(NC(=O)CN(CCc2ccccc2)S(=O)(=O)c2ccccc2)c(C)c1	/	/	-11%	/	-24%
Cc1ccc(NC(=O)CC2Nc3cc(C)c(C)cc3NC2=O)c(C)c1 (stereo not given)	/	/	-10%	/	-15%
Cc1ccc(C)c(S(=O)(=O)N2CCN(C(=O)CCc3nc4ccccc4c(=O)[nH]3)CC2)c1	10µM*	-3%	-24%	?	-10%
Cc1cccc(NC(=O)CSCC(=O)Nc2cc(Cl)ccc2N2CCOCC2)c1	?	9%	-15%	12µM*	-25%
Cc1nc2ccccc2nc(=O)c1NNc1ccccc1	6.7µM*!	-5%	-10%	87%	-26%
Cc1ccc(N(Cc2ccccc2)C(=O)c2ccc(F)c(S(=O)(=O)N3CCOCC3)c2)cc1	?	-13%	-7%	?	-14%
COc1ccc(NC2c3ccccc3C(=O)N2c2ccccn2)cc1 (stereo not given)	12µM*	-9%	/	?	/
Cc1cc(C)cc(OCC(=O)NC(Cc2c[nH]c3ccccc23)C(=O)O)c1 (stereo not given)	/	/	-21%	/	-24%
O=C1CC(C(=O)N2CCCC(c3nc(-c4ccncc4)ncc3-c3ccccc3)C2)C2(CCCCC2)O1 (stereo not given)	/	/	0%	/	-14%
